Bioassay records (PubChem)
Most compounds without a hit are left out; they make up all but 10% or so of the library.
aGal spleen mod: alpha-galactosidase A (human) modulation; human spleen homogenate, 4MU-alpha-Gal fluorescence, 40 min; Potency, µM (highest dose often 80 µM), hits mostly inhibitors; 240,000 compounds, 0.008% hits
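Spleen homogenate 1 ug + cpd (titration) + 4-MU-alpha-D-galactopyranoside 1 mM; 37C 40 min; 50 mM citrate/phosphate pH 5.0, 0.01% Tween-20; stop pH 10; fluorescence 365/440; AC50 via Hill.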
ALDH1A1 inh: inhibitors of human aldehyde dehydrogenase 1A1. AID 1030. Potency, µM (series often up to 75.3 µM), most hits filed as inhibitors. Purified ALDH1A1, NADH fluorescence, propionaldehyde substrate. 220,000 compounds, 7.3% hits. P00352; active = well fitted inhibition curve with a large enough effect, not every such curve was filed as active; inconclusive = small, poorly fitted or top-dose-only effect, or another doubt; inactive = no such curve, though single readings can be large or run the other way
HPGD inh: inhibitors of human 15-hydroxyprostaglandin dehydrogenase (HPGD). P15428. purified HPGD, NADH fluorescence kinetic, PGE2 substrate. Potency, µM, hits mostly inhibitors. 150,000 compounds, 4.3% hits. AID 894; active = well fitted inhibition curve with a large enough effect, not every such curve was filed as active; inconclusive = small, poorly fitted or top-dose-only effect, or another doubt; inactive = no such curve, though single readings can be large or run the other way
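20 nM HPGD preincubated 15 min at room temperature with compound in 50 mM Tris-HCl pH 8, 0.01% Tween 20. Started with 1 mM NAD+ and 30 uM prostaglandin E2; NADH fluorescence (360/450 nm) read 5 times over 30-s intervals, last minus first.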
PNC inhibitor: perinucleolar compartment assembly inhibition; PC3M PTB-GFP, PNC prevalence imaging, 16 h; hits give low values; activity change (PNC), negative = inhibition, % at 10 µM; 140,000 compounds, 3.1% hits; AID 2417;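 active = readout at or below -70, meaning at least 70% loss of cells showing the perinucleolar compartment, a nuclear body marking cancer cells; inconclusive = readout between -30 and a set limit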
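PC3M cells stably expressing PTB-GFP, 750–1000 cells/well, treated 16 h at 37 °C with compound (23 nl of library stock), in duplicate. After paraformaldehyde fixation and Hoechst stain, imaged at 20x; PNC prevalence scored by image analysis.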
GLA inh pH 4.5: alpha-galactosidase A (human) inhibition, pH 4.5; activity change, negative = inhibition, % at 105 µM; 230,000 tested, under 10 active; AID 1467; purified enzyme, 4-MU-alpha-Gal fluorescence, pH 4.5
Target sequence (P06280 whole entry, looked up): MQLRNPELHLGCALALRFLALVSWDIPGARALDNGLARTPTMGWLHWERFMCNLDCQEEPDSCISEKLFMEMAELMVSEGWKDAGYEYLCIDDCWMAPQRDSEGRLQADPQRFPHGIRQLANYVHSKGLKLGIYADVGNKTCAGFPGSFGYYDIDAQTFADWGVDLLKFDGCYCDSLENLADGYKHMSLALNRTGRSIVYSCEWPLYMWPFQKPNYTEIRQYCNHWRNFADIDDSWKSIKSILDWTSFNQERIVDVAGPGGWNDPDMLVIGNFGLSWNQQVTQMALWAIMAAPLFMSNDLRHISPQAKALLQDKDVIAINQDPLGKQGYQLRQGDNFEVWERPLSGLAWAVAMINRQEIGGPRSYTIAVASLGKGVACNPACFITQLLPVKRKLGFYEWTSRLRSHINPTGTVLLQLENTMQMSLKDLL
12-hLO inh: 12-hLO (ALOX12) enzyme inhibition; P18054; purified 12-hLO, xylenol orange hydroperoxide absorbance; Potency, µM (top dose mostly 57.1 µM), hits mostly inhibitors; 150,000 compounds, 0.12% hits; also: nearly all actives have a fitted effect of over 55% in size
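Lipoxygenase turnover measured by absorbance at 573 and 405 nm after Fe-XO development. Human 12hLO 150 nM, arachidonate 40 uM, pH 7.0 Hepes buffer with detergent; 15 min compound preincubation, 30 min reaction.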
Numbers stand for hits; n = inactive; u = inconclusive; x = no result shown; [ ] = another dose, or the depositor's remark. Unless noted, calls follow the shape of the dose curve; as a rule, active = well fitted curve in the direction sought with a large enough effect; inconclusive = small, poorly fitted or top-dose-only effect, or another doubt; inactive = no such curve, though single readings can be large; an effect the other way counts as inactive or inconclusive.

SMILES	aGal spleen mod	ALDH1A1 inh	HPGD inh	PNC inhibitor	GLA inh pH 4.5	12-hLO inh
COc1ccc(S(=O)(=O)NCCSCc2ccccc2C)cc1Br	n	25µM	28µM	n	n	n
CC(Oc1ccc(Cl)cc1Cl)C(=O)NC1=NN(c2ccccc2)C(=O)C1 (stereo not given)	n	n	n	n	n	8.9µM
Cc1ccccc1NC(=S)NC1CCN(Cc2ccccc2)CC1	n	u	n	u	n	n
O=C(O)CCC(=O)c1ccc(Cl)cc1	x	n[13.5 µM]	n	x	x	n[11.4 µM]
COC(=O)C1=C(C)Nc2nnnn2C1c1cccs1 (stereo not given)	n	2.82µM	15.8µM	u	n	n
COc1ccc(/C=C2\CCOC2=O)cc1	n	n	n	u	n	n
O=C(Cc1cccc(C(F)(F)F)c1)NCC(c1ccco1)N1CCCCC1 (stereo not given)	n	n	x	x	n	x
CCC(=O)/C=C1/Sc2ccc(OC)cc2N1CC	n	n	n	n	n	n
Nc1cc(N)nc(SCc2cc(=O)oc3cc4c(cc23)CCC4)n1	n	u	n	n	n	n
CCOc1ccccc1NC(=O)CN(Cc1ccccc1)S(C)(=O)=O	n	n	n	-94.2	n	n
CCN(CC)S(=O)(=O)c1ccc(C(=O)Nc2cc3oc4ccccc4c3cc2OC)cc1	n	u	n	n	n	n
Cc1ccc2sc(NC(=O)CN3C(=O)c4ccccc4C3=O)nc2c1C	n	n	n	-118.9	n	n
CCOC(=O)CNS(=O)(=O)c1ccc(C)cc1	n	n	n	-113	n	n
Oc1c(C(O)(c2ccccc2)c2ccc3ccccc3c2O)ccc2ccccc12	x	n[13.5 µM]	u	x	x	n[11.4 µM]
O=C(NCCN1CCOCC1)C1CCC(CNS(=O)(=O)c2ccc(Cl)cc2)CC1 (stereo not given)	n	n	n	n	n	n
c1ccc(OCc2nnc3n2N=C(c2ccccc2)CS3)cc1	n	10µM	x	x	n	x
CC(C)c1c(O)ccc2c1CCC1[C@@](C)(C=O)CCC[C@@]21C (stereo not given in full)	n	n	n	x	n	n
CCC[C@@H]1C[C@@]1(CCC)C(NP(=O)(c1ccccc1)c1ccccc1)c1ccc(Cl)cc1 (stereo not given in full)	n	n	n	x	n	n
COc1ccc(N=NC2=C(O)CC(C)(C)CC2=O)cc1	n	0.891µM	31.6µM	n	n	n
CC1OC(OC2C(CO)OC(OC3C(CO)OC(O)C(O)C3O)C(O)C2O)C(O)C(O)C1NC1C=C(CO)C(O)C(O)C1O (stereo not given)	n	u	n	x	n	n
COc1ccc(CCN2CC(C(=O)Nc3ccc4c(c3)OCO4)CC2=O)cc1OC (stereo not given)	n	n	x	x	n	x
CCn1c(SCC(=O)N/N=C/C=C/c2ccco2)nnc1-c1ccc(OC)cc1	n	n	32µM	u	n	n
CSc1nc(C)cc(-n2cc(F)c(=O)[nH]c2=O)n1	n	n	14.1µM	n	n	n
CCC(C)c1ccccc1NC(=O)COC(=O)c1ccc(C)c(NC(=O)c2ccco2)c1 (stereo not given)	n	40µM	u	u	n	n
CS(=O)(=O)c1ccc(CNC(=O)C2(C(F)(F)F)CC(CCCO)CCCO2)cc1 (stereo not given)	n	x	x	x	x	x
SMILES	aGal spleen mod	ALDH1A1 inh	HPGD inh	PNC inhibitor	GLA inh pH 4.5	12-hLO inh
CC1CN(C(=O)C2(C)CC2(Cl)Cl)CC(C)O1 (stereo not given)	n	n	n	n	n	n
Cc1c(C(=O)N2CCCC2)nnn1-c1nonc1N	n	25.1µM	n	n	n	n
CCC(=O)NC(=S)Nc1ccc(NC(=S)NC(=O)c2ccccc2)cc1	n	25µM	x	x	n	x
CN1CCN(CCCNC(=S)Nc2ccc(F)c(Cl)c2)CC1	n	n	x	x	n	x
CN(C)C(=O)c1ccc(NC(=O)c2ccccc2Sc2ccccc2C#N)cc1	n	n	17.8µM	n	n	n
O=C(NC1CC1)c1cccc(Nc2ccc(-c3ccc4c(c3)OCCO4)nn2)c1	n	u	28µM	n	n	n
COCCN(CCOC)S(=O)(=O)c1ccc(C(=O)Nc2nc(-c3ccccc3)c(C(=O)c3ccccc3)s2)cc1	n	u	n	n	n	n
O=C(NCC1CCCO1)c1nc2c(nnn2Cc2ccccc2Cl)c(=O)[nH]1 (stereo not given)	n	n	13µM	n	n	n
